The structures appear in SMILES notation. Hit rate of the full screen: of about 350,000 compounds, about 1,300 (0.37%) were called active.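 Rule for the calls: active = mean added fluorescence quench of at least 8% versus neutral control, with both replicates also reaching 8%; inconclusive = only one of the mean or replicate conditions met; inactive = mean below 8% and not both replicates reaching 8%.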 Only a selection was taken, and actives are over-represented in it overall.

The assay in a line: F508del CFTR correction, initial screen, CFBE line, single point (AID 720511).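 Note: cells transiently co-express mutant CFTR-F508del with the halide-sensitive YFP; corrector assay measuring rescue of mutant channel to the surface after 24 h compound exposure.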 Particulars: CFBE cells, YFP halide quenching, at 7.58 µM, hits give high values, % fluorescence drop versus neutral controls, stimulated with forskolin plus potentiator P3.
For `C[C@H]1CN([C@@H](C)CO)C(=O)c2cc(C#CC(C)(C)O)cnc2O[C@H]1CN(C)C(=O)CC1CC1`, the activity (quench increase) was 0.266% (inactive).

As to `CNC(=O)c1cccc2nc3ccccc3nc12`, the activity (quench increase) was -0.402% (inactive).

Take `Cc1noc(C)c1S(=O)(=O)N(C)C[C@H]1Oc2c(NC(=O)c3cnccn3)cccc2C(=O)N([C@H](C)CO)C[C@H]1C`: the activity (quench increase) was -0.706% (inactive).

Consider `O=C1CN(S(=O)(=O)Cc2ccccc2)C[C@@H]2[C@@H](c3ccc(C#Cc4ccccc4)cc3)[C@@H](CO)N12`, for which the activity (quench increase) is 7.93% (inactive).

In the case of `Cc1cc(C)c(/C=C2\C(=O)Nc3ccccc32)[nH]1`, the activity (quench increase) is 10.3% (active).

In the case of `CCN(CC)c1ccc(/C=N/NC(=O)c2cnccn2)c(O)c1`, the activity (quench increase) was 19.1% (active).

For `C[C@@H]1CN([C@@H](C)CO)S(=O)(=O)c2ccc(C#Cc3ccc(F)cc3)cc2O[C@H]1CN(C)C(=O)c1ccccn1`, the activity (quench increase) was 9.03% (active).

For the molecule `CCCN1[C@H](C(=O)N2CCOCC2)[C@@H](CO)[C@@H]2Cn3c(ccc(/C=C/c4ccccc4)c3=O)[C@@H]21`, the activity (quench increase) is 9.23% (active).

For `COc1cc(C(=O)NCc2cc3cc(Cl)ccc3n2C)cc(OC)c1OC`, the activity (quench increase) is 2.35% (inactive).

Consider `Cc1ccc(NC(=O)CN(C)CC(=O)Nc2cccc(F)c2)cc1[N+](=O)[O-]`, for which the activity (quench increase) was 1.68% (inactive).

With `Oc1ccc2ccccc2c1N=Nc1nccs1`, the activity (quench increase) was 13.5% (active).

With `COc1cc(C#Cc2ccc3cc(CCCO)oc(=O)c3c2)cc(OC)c1`, the activity (quench increase) was 9.06% (active).

In the case of `O=C(NCC1COc2ccccc2O1)C1(c2ccccc2)CCCC1` (stereo unspecified), the activity (quench increase) was 1.14% (inactive).

As to `C/C(=N\Nc1ccc(Cl)nn1)c1ccccc1O`, the activity (quench increase) was -2.03% (inactive).

In the case of `COc1ccc2c3c([nH]c2c1)[C@H](CO)N(C(=O)C1CCOCC1)CC31CN(S(C)(=O)=O)C1`, the activity (quench increase) was -0.365% (inactive).

As for `C[C@H](CO)N1C[C@H](C)[C@@H](CN(C)S(=O)(=O)c2ccccc2)Oc2ncc(-c3ccncc3)cc2C1=O`, the activity (quench increase) is 0.7% (inactive).

Consider `C[C@H]1CN([C@@H](C)CO)C(=O)c2cccc(NS(=O)(=O)c3cccs3)c2O[C@H]1CN(C)Cc1ccc(C(=O)Nc2ccccc2N)cc1`, for which the activity (quench increase) was 0.531% (inactive).

`COc1ccc2c(C)c(CCC(=O)NC3CC3)c(=O)oc2c1C`: the activity (quench increase) is 2.05% (inactive).

Turning to `CCc1c(C)nc2c(-c3ccccc3)c(C)nn2c1Nc1ccc(NC(C)=O)cc1`, the activity (quench increase) is 0.439% (inactive).

For `Nc1c(Cl)cc(S(N)(=O)=O)cc1S(N)(=O)=O`, the activity (quench increase) is -0.405% (inactive).

For the molecule `C[C@@H]1CN([C@@H](C)CO)S(=O)(=O)c2ccc(C#Cc3ccccc3)cc2O[C@@H]1CN(C)C(=O)Nc1ccccc1`, the activity (quench increase) was 3.03% (inactive).

`CC(=O)NC[C@H]1[C@@H](c2ccc(C#CC(C)C)cc2)[C@@H](CO)N1Cc1ccccn1`: the activity (quench increase) is -0.601% (inactive).

In the case of `COc1ccc(-c2cn(CC[C@@H]3CC[C@@H](NS(=O)(=O)c4ccccc4C)[C@H](CO)O3)nn2)cc1`, the activity (quench increase) is 2.94% (inactive).

Turning to `COc1ccc2c3c(n(C)c2c1)[C@@H](CO)N(CC1CC1)CC31CCN(C(=O)c2cccc(F)c2)CC1`, the activity (quench increase) is -0.0985% (inactive).

On to `C[C@H](NC(=O)C[C@@H]1C[C@@H]2c3cc(NS(=O)(=O)c4ccc(F)cc4)ccc3O[C@@H]2[C@@H](CO)O1)c1ccccc1`, for which the activity (quench increase) is 0.793% (inactive).

Regarding `C[C@H](CO)N1C[C@H](C)[C@H](CN(C)C(=O)c2cccnc2)Oc2ncc(C3=CCCC3)cc2C1=O`, the activity (quench increase) was -0.608% (inactive).

As to `CCS(=O)(=O)N1CC2(CN(C(=O)c3ccc(F)cc3)[C@H](CO)c3c2c2ccc(OC)cc2n3C)C1`, the activity (quench increase) was 2.9% (inactive).

As to `CCC(=O)N1C[C@@H](C)[C@@H](OC)CN(C)C(=O)c2ccc(NC(=O)Nc3ccccc3)cc2OC[C@H]1C`, the activity (quench increase) is -0.0305% (inactive).

With `COCC(=O)N(C)C[C@@H]1Oc2ncc(C#C[C@H](C)O)cc2C(=O)N([C@@H](C)CO)C[C@@H]1C`, the activity (quench increase) was 1.42% (inactive).

Consider `C[C@@H]1CN([C@H](C)CO)C(=O)Cc2cc(NC(=O)Nc3ccccc3)ccc2O[C@@H]1CN(C)Cc1ccc(C(F)(F)F)cc1`, for which the activity (quench increase) is 0.116% (inactive).

Take `CCCNC(=O)[C@@H]1[C@@H](CO)[C@@H]2Cn3c(ccc(/C=C/c4ccccc4)c3=O)[C@H]1N2CCC`: the activity (quench increase) is 3.14% (inactive).

For `O=C(COC(=O)c1ccc(F)cc1)NCC1COc2ccccc2O1` (stereo unspecified), the activity (quench increase) is -0.696% (inactive).

In the case of `O=S(=O)(NC1CC1)c1ccc(Cl)cc1`, the activity (quench increase) is 0.433% (inactive).

As for `Cc1ccccc1-c1ccc([C@H]2[C@H]3CN(S(=O)(=O)c4ccc(F)cc4)CCCCN3[C@H]2CO)cc1`, the activity (quench increase) is -0.288% (inactive).

Regarding `C[C@H](CO)N1C[C@H](C)[C@H](CN(C)Cc2ccc(C(F)(F)F)cc2)Oc2ccc(NS(C)(=O)=O)cc2C1=O`, the activity (quench increase) was 3.24% (inactive).

For `Cc1ccc(S(=O)(=O)N(C)C[C@@H]2Oc3c(NC(=O)Nc4ccc(F)cc4)cccc3C(=O)N([C@H](C)CO)C[C@H]2C)cc1`, the activity (quench increase) was 0.333% (inactive).

As to `COc1ccc(-c2c(C)cc3oc(=O)cc(-c4ccccc4)c3c2C)cc1OC`, the activity (quench increase) was 9.4% (active).

With `C[C@@H]1CCCCO[C@H](CN(C)C(=O)Nc2ccc3c(c2)OCO3)[C@@H](C)CN([C@@H](C)CO)C(=O)c2cc(NC(=O)CCC(F)(F)F)ccc2O1`, the activity (quench increase) was 2.41% (inactive).

On to `C[C@@H]1CN([C@H](C)CO)C(=O)c2cccc(NC(=O)Nc3cccc4ccccc34)c2O[C@@H]1CN(C)C(=O)Nc1ccc(F)cc1`, for which the activity (quench increase) was 1.61% (inactive).

Consider `Oc1ccc(/C=N/Nc2nc(-c3ccccc3F)nc3ccccc23)c(O)c1`, for which the activity (quench increase) is 12.3% (active).

For `Cc1c(CCC(=O)O)c(=O)oc2cc(OCc3ccc(Br)cc3)ccc12`, the activity (quench increase) was 0.947% (inactive).

As for `COc1ccc(NC(=O)C/C(C)=N/NC(=O)c2cnccn2)cc1Cl`, the activity (quench increase) was 0.245% (inactive).

For the molecule `CCOC(=O)C1CSCCS(=O)(=O)N1Cc1ccc(Cl)cc1` (stereo unspecified), the activity (quench increase) is -1.25% (inactive).

Take `C/C=C/c1cnc2c(c1)C(=O)N([C@@H](C)CO)C[C@@H](C)[C@@H](CN(C)S(=O)(=O)c1ccccc1F)O2`: the activity (quench increase) was -0.914% (inactive).

With `CO[C@@H]1CC[C@@H]2CCOc3c(C#N)cccc3C(=O)N(C)C[C@H](C)C(=O)N(C)C[C@H]1O2`, the activity (quench increase) is 1.86% (inactive).

As to `COc1ccc(CNS(=O)(=O)c2ccc(-c3cnc(C4CC4)o3)cc2)cc1`, the activity (quench increase) is -1.13% (inactive).

Consider `C[C@@H]1CN([C@H](C)CO)C(=O)Cc2cc(NS(=O)(=O)c3ccc(F)cc3)ccc2O[C@H]1CN(C)C`, for which the activity (quench increase) was -0.0265% (inactive).

As to `CC1(C(=O)NCc2ccco2)Cc2c(-c3ccc4c(c3)OCO4)ccnc2O1` (stereo unspecified), the activity (quench increase) is 8.09% (active).

Take `O=C(C[C@@H]1C=C[C@H](NC(=O)Nc2ccc3c(c2)OCO3)[C@H](CO)O1)NCc1ccccc1`: the activity (quench increase) is 4.6% (inactive).

In the case of `C[C@@H]1CN([C@@H](C)CO)S(=O)(=O)c2ccc(-c3ccc(F)cc3)cc2O[C@@H]1CN(C)CC1CC1`, the activity (quench increase) is 2.11% (inactive).

With `CCNC(=O)C[C@@H]1CC[C@@H](NC(=O)NC2CCCCC2)[C@H](CO)O1`, the activity (quench increase) was 3.72% (inactive).

Regarding `CCOc1ccc(NC(=O)c2ccc(NC(=O)CN3C(=O)C(=O)N(CC(C)C)C3=O)cc2)cc1`, the activity (quench increase) is 9.37% (active).

With `CCC(=O)N1CC2(CN(Cc3cccnc3)C2)c2c(n(C)c3cc(OC)ccc23)[C@@H]1CO`, the activity (quench increase) is -0.0075% (inactive).

As for `Oc1cccc(/C=N/Nc2ccc(Cl)nn2)c1O`, the activity (quench increase) is 13.3% (active).

On to `COc1ccccc1-n1ccnc1SCC(=O)NC(C)(C)C`, for which the activity (quench increase) is 0.912% (inactive).

With `N#C[C@@H]1[C@@H](c2ccccc2)[C@H](CO)N1C(=O)c1cc(Cl)cc(Cl)c1`, the activity (quench increase) is -2.95% (inactive).

With `CCCC(=O)Nc1ccc2c(c1)C(=O)N(C)C[C@@H](OC)[C@H](C)CN(C(C)=O)[C@H](C)CO2`, the activity (quench increase) is -1.19% (inactive).

As for `Cc1cc2oc(=O)cc(-c3ccccc3)c2c(C)c1-c1ccc(OC(F)(F)F)cc1`, the activity (quench increase) was 1.07% (inactive).

Take `C/C=C/c1ccc2c(c1)O[C@H](CN(C)C(=O)Nc1ccccc1)[C@H](C)CN([C@@H](C)CO)S2(=O)=O`: the activity (quench increase) was -0.894% (inactive).

On to `COc1cccc(-c2cnc3c(NC(C)=O)cc(-c4cccc(NC(C)=O)c4)cn23)c1`, for which the activity (quench increase) is -0.356% (inactive).

With `CN(c1ccc(O)cc1)c1nc(-c2cccnc2)cs1`, the activity (quench increase) was 3.59% (inactive).

Take `COc1cc(OC)cc(C(=O)NC(C(=O)N2CCC2)C(C)C)c1` (stereo unspecified): the activity (quench increase) was 1.12% (inactive).

As to `CO[C@H]1CN(C)C(=O)c2ccc(NC(=O)c3cccc(F)c3)cc2OC[C@H](C)N(CC2CC2)C[C@@H]1C`, the activity (quench increase) was -0.247% (inactive).

Take `CC[N+]1(CC)CC2=Cc3ccccc3CC2C1` (stereo unspecified): the activity (quench increase) was 13.8% (active).

Turning to `COc1cc(OC)c2c(-c3cccc(-c4cccc(N)c4)c3)cc(=O)oc2c1`, the activity (quench increase) is 8.2% (active).

Consider `CCCC(=O)Nc1nc2ccc(NC(=O)c3c(F)c(F)c(OC)c(F)c3F)cc2s1`, for which the activity (quench increase) is 13.3% (active).

For the molecule `O=C1c2cccc3c([N+](=O)[O-])ccc(c23)C(=O)N1CC1CCCO1` (stereo unspecified), the activity (quench increase) was 0.491% (inactive).

On to `C[C@H]1CCCCO[C@@H](CN(C)Cc2ccccc2)[C@@H](C)CN([C@@H](C)CO)C(=O)c2cc(NC(=O)CCCN(C)C)ccc2O1`, for which the activity (quench increase) is -1.18% (inactive).

`C[C@@H]1CCCCO[C@H](CN(C)C(=O)CCC(F)(F)F)[C@@H](C)CN([C@@H](C)CO)C(=O)c2cc(NC(=O)c3ccncc3)ccc2O1`: the activity (quench increase) was 2% (inactive).

`CC(=O)Nc1cccc(-c2ccnc3c2CC(C)(C(=O)NCc2ccco2)O3)c1` (stereo unspecified): the activity (quench increase) is 7.38% (inactive).

Take `COc1ccccc1CCNC(=O)C(=O)NCCC1CCCCN1S(=O)(=O)c1cccs1` (stereo unspecified): the activity (quench increase) is 0.824% (inactive).

For the origin of these results see PubChem BioAssay AID720511 (Broad Institute, 2013).
